Assay results from the supplement of paper PMC11732987, “Enantioselective OTUD7B fragment discovery through chemoproteomics screening and high-throughput optimisation” (Communications Chemistry, 2025).

Key:
Experiment in all cases: log2 ratio of Biotin-Ahx-Ub-VS probe labelling (fragment/DMSO); higher = less target engagement (more negative = stronger competition), active = hit call of the paper (q ≤ 0.05, log2 ratio ≤ -1)
Conditions in all cases: compound concentration: 200 uM; treatment time: 3 h
[1] = molecular target: T1, USP42 (UniProt Q9H9J4)
T1 sequence (whole entry): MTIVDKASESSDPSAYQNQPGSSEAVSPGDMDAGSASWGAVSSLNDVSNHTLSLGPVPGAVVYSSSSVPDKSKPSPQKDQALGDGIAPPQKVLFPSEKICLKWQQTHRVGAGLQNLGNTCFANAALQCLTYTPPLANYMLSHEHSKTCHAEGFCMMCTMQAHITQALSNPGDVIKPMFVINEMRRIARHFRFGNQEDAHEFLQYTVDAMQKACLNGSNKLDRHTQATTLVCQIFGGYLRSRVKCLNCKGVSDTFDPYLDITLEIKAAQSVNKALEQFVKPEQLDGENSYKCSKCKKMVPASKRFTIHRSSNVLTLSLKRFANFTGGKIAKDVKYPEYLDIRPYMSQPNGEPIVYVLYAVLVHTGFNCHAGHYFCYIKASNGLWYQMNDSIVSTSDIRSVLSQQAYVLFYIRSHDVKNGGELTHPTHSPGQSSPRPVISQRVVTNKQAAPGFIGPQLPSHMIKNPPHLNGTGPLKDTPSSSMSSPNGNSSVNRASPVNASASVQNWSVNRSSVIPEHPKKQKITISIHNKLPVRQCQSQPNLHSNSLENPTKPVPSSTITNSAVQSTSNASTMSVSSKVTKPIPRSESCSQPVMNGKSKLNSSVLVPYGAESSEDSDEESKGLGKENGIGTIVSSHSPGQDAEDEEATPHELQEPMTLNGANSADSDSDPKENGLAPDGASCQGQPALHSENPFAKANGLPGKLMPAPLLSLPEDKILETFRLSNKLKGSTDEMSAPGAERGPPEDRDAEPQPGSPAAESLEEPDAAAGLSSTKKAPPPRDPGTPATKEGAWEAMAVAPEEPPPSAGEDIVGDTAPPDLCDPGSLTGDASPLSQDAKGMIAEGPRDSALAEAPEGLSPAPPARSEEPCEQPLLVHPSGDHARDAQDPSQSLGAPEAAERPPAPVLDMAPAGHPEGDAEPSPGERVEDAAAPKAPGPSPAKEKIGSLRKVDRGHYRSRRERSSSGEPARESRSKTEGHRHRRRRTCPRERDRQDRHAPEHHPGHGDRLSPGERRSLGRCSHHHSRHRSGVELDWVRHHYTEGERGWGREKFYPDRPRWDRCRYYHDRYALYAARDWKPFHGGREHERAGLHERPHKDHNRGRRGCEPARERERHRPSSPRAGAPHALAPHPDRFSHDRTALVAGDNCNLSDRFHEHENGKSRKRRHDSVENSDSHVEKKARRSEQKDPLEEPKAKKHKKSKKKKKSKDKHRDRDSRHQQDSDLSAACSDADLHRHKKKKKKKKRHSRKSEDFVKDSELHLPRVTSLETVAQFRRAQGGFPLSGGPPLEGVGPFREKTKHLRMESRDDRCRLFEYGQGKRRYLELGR
Summary of the method: (§1)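 The table lists average log2 ratios of fragment over vehicle, from an unpaired t-test on global-median-normalised Spectronaut label-free quantities. Proteins with ≥2 unique peptides were used. Samples were HEK293T lysate (495 µg) treated in triplicate with fragment at 200 µM or vehicle for 3 h, then with Biotin-Ahx-Ub-VS (0.5 µM final) for 1 h, with labelled DUBs NeutrAvidin-enriched and run by diaPASEF LC-MS/MS.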

[2] = molecular target: USP46 (UniProt P62068)
Chain of USP46 (P62068 whole entry): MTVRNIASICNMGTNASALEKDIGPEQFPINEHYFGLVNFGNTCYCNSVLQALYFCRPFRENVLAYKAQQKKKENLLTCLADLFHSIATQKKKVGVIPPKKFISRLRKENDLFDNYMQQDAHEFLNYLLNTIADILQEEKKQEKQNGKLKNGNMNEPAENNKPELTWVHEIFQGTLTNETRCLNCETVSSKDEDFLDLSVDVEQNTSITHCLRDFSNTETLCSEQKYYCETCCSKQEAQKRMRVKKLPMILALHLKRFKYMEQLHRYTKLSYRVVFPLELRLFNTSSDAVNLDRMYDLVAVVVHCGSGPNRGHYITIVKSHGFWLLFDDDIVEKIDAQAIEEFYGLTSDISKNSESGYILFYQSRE
Summary of the method: as §1

[3] = molecular target: T2, USP47 (UniProt Q96K76)
T2 sequence (whole entry): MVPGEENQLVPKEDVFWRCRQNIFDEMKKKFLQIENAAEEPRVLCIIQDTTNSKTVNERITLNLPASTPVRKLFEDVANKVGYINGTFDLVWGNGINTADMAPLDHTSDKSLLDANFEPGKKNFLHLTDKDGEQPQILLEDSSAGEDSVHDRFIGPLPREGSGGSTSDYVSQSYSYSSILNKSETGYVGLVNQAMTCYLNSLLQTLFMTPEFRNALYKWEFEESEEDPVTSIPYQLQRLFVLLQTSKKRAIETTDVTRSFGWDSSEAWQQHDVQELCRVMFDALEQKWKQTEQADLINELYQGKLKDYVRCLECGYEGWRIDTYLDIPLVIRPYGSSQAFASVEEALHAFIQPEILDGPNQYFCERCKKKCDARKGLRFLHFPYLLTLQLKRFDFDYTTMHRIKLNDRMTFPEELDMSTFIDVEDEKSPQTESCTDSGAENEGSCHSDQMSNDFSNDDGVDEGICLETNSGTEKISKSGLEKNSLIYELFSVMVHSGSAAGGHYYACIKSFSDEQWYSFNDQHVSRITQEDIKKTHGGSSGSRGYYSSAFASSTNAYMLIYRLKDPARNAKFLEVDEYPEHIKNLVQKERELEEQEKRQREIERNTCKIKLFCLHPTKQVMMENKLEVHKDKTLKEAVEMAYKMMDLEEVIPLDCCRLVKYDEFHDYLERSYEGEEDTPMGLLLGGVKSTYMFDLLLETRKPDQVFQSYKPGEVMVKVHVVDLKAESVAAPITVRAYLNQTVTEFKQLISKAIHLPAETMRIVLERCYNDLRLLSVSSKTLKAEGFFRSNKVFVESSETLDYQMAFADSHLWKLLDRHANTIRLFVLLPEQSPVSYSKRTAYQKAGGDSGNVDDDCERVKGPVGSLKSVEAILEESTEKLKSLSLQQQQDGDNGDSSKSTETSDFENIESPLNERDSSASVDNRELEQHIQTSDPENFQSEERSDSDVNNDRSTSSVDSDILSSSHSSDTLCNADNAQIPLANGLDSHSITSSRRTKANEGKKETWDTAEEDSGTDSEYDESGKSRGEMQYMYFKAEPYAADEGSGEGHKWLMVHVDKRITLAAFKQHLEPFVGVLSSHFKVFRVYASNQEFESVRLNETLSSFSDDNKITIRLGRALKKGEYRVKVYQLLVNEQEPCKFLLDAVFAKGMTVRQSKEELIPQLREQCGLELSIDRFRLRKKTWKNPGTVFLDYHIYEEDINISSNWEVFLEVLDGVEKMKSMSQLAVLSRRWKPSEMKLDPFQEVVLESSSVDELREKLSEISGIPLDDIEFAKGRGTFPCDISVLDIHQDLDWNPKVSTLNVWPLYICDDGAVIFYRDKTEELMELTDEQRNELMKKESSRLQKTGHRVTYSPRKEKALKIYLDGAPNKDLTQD
Summary of the method: as §1

[4] = molecular target: T3, USP48 (UniProt Q86UV5)
T3 sequence (whole entry): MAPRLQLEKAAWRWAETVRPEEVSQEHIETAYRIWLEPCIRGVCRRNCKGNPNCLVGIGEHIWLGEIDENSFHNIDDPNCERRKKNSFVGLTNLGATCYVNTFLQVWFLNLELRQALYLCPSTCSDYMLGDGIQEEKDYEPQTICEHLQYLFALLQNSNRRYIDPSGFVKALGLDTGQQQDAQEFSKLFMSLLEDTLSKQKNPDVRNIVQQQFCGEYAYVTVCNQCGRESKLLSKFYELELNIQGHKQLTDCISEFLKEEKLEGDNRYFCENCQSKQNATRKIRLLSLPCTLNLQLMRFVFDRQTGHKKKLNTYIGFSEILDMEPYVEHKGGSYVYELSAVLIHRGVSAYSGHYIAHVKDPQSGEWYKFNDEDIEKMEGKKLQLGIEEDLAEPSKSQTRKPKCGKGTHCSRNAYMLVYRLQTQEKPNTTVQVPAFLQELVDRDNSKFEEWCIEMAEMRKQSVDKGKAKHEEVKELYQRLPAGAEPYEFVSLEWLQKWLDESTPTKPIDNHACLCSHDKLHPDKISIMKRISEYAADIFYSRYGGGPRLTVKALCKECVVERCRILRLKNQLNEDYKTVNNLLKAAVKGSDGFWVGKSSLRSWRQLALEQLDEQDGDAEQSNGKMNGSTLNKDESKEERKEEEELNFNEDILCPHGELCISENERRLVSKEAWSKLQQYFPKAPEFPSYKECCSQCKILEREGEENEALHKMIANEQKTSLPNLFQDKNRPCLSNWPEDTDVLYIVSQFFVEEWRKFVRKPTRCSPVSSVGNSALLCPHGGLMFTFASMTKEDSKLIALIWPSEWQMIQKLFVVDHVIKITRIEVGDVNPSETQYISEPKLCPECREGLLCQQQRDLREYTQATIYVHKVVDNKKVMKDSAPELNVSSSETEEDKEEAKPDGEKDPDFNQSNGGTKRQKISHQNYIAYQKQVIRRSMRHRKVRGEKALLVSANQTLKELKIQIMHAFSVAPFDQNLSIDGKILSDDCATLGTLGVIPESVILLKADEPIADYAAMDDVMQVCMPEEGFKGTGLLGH
Summary of the method: as §1

[5] = molecular target: T4, USP5 (UniProt P45974)
T4 sequence (whole entry): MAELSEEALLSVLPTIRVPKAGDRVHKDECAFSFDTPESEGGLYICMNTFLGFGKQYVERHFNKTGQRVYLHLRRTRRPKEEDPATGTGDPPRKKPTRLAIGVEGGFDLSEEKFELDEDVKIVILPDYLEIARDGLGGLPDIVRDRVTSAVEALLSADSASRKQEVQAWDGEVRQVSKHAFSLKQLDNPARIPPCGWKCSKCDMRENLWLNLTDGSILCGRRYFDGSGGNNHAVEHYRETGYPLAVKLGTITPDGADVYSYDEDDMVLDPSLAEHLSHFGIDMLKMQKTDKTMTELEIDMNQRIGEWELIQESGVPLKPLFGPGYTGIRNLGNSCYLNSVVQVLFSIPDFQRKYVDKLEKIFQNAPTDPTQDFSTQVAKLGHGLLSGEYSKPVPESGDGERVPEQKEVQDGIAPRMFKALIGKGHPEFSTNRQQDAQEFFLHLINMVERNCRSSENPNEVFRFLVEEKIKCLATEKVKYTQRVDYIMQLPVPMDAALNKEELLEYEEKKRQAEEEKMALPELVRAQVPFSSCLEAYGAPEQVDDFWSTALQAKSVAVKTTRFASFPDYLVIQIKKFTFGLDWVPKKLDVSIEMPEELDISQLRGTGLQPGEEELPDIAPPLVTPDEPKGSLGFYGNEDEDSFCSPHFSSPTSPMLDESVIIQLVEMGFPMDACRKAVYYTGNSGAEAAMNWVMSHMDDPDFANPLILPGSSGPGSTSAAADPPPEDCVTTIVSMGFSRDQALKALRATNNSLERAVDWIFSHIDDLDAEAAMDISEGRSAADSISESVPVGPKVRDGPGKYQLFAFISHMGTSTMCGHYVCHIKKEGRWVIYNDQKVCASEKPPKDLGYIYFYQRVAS
Summary of the method: as §1

[6] = molecular target: USP54 (UniProt Q70EL1)
Summary of the method: as §1

[7] = molecular target: USP7 (UniProt Q93009)
Chain of USP7 (Q93009 whole entry, looked up): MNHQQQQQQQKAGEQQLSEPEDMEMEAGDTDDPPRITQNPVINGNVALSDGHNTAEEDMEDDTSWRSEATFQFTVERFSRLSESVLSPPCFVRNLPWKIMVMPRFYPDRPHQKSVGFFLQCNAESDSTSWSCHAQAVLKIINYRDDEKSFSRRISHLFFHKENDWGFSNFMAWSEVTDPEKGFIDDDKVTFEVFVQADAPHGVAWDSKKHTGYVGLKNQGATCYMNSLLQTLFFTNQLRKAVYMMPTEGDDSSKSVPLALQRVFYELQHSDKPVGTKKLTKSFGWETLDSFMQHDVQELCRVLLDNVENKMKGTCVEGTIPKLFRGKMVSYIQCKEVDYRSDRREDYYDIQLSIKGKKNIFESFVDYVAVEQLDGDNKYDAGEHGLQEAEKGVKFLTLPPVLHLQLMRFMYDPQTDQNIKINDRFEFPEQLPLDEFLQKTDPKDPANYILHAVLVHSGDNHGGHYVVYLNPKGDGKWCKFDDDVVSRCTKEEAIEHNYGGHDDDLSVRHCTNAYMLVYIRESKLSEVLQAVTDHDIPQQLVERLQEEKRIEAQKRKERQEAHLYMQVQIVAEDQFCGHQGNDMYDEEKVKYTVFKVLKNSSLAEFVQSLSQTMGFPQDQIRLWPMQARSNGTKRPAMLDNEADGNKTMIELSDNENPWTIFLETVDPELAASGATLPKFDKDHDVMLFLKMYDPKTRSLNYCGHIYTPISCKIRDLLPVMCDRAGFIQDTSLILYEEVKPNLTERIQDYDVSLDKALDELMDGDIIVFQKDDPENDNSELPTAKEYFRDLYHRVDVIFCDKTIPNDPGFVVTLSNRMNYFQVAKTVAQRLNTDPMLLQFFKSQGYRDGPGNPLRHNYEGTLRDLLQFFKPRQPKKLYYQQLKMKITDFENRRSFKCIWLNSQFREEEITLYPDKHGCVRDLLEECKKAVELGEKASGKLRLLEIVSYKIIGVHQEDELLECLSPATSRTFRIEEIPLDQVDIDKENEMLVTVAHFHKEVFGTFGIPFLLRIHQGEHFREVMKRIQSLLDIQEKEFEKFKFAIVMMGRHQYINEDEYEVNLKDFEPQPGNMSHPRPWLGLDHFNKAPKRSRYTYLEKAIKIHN
Summary of the method: as §1

[8] = molecular target: T5, USP8 (UniProt P40818)
T5 sequence (whole entry): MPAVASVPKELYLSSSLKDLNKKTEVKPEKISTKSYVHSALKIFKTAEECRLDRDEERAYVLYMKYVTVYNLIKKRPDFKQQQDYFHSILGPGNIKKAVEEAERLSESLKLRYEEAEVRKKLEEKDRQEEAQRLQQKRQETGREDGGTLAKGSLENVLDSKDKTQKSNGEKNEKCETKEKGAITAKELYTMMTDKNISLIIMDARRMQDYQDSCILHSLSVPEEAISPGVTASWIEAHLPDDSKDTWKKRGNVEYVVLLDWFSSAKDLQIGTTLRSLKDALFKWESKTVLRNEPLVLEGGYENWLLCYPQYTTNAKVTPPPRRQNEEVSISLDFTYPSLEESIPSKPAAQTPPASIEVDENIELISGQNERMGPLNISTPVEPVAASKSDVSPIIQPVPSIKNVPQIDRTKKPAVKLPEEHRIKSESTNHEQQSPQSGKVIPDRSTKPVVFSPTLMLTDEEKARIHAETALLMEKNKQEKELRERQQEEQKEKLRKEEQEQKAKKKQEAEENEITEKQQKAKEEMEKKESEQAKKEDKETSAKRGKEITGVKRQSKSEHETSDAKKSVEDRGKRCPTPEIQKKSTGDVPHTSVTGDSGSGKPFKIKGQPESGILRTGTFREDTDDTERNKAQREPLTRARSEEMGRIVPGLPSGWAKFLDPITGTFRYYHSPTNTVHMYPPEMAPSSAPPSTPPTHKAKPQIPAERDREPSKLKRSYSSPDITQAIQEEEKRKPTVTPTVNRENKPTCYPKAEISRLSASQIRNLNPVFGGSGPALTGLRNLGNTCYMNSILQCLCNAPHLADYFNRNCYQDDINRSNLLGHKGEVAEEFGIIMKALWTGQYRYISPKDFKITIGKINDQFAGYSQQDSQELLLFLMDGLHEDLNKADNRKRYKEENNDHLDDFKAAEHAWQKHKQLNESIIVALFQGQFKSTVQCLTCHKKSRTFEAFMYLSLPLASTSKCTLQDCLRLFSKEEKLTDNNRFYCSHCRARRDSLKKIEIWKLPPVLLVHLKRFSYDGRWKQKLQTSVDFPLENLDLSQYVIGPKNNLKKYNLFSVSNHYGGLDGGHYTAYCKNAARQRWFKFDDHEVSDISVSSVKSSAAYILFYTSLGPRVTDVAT
Summary of the method: as §1

[9] = molecular target: USP9X (UniProt Q93008)
Chain of USP9X (Q93008 whole entry): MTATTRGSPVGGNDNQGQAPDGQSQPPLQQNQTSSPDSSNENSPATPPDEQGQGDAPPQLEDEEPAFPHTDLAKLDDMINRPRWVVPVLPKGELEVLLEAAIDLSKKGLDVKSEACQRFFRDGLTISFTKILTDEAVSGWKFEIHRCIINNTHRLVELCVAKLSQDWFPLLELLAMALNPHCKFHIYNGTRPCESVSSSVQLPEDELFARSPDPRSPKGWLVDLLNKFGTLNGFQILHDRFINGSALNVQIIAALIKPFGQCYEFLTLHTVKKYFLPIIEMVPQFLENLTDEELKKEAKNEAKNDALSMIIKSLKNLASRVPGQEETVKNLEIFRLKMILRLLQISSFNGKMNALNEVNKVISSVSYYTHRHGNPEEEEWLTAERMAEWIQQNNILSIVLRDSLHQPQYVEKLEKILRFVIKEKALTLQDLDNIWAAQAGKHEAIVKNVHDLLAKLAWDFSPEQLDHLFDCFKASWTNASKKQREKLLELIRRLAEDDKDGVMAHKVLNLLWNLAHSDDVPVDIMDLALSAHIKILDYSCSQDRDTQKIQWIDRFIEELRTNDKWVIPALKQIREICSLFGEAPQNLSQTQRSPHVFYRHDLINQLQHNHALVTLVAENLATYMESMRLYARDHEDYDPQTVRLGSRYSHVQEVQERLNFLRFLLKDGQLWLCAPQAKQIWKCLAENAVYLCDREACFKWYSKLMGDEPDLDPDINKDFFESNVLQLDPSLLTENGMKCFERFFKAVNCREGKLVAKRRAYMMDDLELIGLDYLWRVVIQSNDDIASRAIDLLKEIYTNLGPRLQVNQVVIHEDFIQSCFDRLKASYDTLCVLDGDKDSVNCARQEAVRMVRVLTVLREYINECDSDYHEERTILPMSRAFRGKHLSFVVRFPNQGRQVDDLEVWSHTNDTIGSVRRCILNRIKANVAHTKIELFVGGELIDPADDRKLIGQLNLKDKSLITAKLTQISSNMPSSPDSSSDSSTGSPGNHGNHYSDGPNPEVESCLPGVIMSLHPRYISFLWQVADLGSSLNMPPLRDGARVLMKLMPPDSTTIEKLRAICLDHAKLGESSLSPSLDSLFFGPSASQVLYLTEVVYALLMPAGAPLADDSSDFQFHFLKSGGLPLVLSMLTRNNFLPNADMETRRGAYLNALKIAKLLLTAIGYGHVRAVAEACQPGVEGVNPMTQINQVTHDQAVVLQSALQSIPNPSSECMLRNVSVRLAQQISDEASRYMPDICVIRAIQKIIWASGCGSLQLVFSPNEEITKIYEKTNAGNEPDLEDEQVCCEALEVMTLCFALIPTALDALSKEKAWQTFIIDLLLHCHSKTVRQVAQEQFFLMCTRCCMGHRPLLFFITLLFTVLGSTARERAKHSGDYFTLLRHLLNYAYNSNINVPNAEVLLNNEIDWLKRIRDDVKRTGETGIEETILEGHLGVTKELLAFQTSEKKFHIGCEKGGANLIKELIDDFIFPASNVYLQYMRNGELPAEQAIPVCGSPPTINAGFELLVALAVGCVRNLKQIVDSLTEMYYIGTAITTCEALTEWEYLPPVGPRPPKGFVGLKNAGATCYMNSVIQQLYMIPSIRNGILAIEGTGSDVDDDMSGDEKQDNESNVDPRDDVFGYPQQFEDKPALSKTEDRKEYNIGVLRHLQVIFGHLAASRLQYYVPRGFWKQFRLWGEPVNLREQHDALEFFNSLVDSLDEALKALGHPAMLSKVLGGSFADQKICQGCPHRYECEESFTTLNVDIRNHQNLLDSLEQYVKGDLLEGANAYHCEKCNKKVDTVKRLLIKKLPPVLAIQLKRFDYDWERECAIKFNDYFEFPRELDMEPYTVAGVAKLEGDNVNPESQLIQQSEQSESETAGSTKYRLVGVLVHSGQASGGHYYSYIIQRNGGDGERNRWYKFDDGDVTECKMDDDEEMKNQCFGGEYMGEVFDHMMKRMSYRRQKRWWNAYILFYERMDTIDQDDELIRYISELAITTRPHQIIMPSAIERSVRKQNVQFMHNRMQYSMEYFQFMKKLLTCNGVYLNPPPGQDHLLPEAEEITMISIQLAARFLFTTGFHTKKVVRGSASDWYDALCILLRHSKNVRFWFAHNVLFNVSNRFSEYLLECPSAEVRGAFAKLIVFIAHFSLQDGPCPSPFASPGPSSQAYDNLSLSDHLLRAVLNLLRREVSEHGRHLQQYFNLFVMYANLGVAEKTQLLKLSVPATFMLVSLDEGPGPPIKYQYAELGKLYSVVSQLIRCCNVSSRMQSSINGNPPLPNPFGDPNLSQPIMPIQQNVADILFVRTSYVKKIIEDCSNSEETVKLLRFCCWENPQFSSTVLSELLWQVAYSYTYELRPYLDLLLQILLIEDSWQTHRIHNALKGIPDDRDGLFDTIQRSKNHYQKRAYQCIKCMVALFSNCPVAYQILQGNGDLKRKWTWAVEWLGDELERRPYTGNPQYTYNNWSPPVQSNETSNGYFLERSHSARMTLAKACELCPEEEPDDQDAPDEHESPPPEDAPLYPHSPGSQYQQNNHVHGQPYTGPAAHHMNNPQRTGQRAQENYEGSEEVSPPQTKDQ
Summary of the method: as §1

[10] = molecular target: UniProt O00487
Chain of UniProt O00487 (O00487 whole entry): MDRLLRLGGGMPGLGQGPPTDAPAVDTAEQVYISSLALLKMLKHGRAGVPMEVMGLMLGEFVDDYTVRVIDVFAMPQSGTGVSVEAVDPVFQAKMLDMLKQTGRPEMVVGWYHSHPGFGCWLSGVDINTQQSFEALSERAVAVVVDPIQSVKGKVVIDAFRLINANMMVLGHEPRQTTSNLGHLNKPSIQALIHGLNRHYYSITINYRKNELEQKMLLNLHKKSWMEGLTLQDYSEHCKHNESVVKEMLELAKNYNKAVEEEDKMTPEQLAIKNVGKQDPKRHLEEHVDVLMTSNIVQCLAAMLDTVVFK
Summary of the method: as §1

Measured: log2 ratio of Biotin-Ahx-Ub-VS probe labelling

CN(CCC(O)c1ccc(Br)cc1)C(=O)CCl (stereo not given)
inactive: [1] 0.556 | [2] -0.218 | [3] -0.526 | [4] -0.691 | [5] -0.00644 | [6] 0.00894 | [7] -0.612 | [8] -0.072 | [9] -0.275 | [10] -0.00696
